Screening results: PubChem BioAssay, National Center for Advancing Translational Sciences (NCATS)
An excerpt weighted towards active compounds, which were near 0.41% of everything screened.
N370S GC mod: inhibitors or activators of N370S glucocerebrosidase for Gaucher disease; P04062; N370S GC spleen homogenate, 4MU-glucoside fluorescence; Potency, µM (titrated, usually from 59.4 µM), without a hit: at the highest dose activity change, negative = inhibition, actives largely listed as inhibitors; 0.092% of 330,000 active; AID 2101;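 further: potency means the concentration at half of the fitted maximal effect; 0% = full enzyme activity and -100% = no enzyme basal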
GLA inh pH 4.5: blocks human alpha-galactosidase A at pH 4.5; P06280; purified enzyme, 4-MU-alpha-Gal fluorescence, pH 4.5; activity change, negative = inhibition, % at 105 µM; 230,000 tested, under 10 active;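 further: 0% = full activity with enzyme and -100% = basal without enzyme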
GAA glycogen mod: GAA glycogen-cleavage inhibition or activation | Potency, µM (titrated, usually from 76.4 µM), for inactives: at the highest dose activity change, negative = inhibition, most hits filed as inhibitors | recombinant GAA, glycogen substrate, Amplex Red glucose oxidase fluorescence | P10253 | 0.38% of 300,000 active | AID 2100;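 further: potency means the concentration at half of the fitted maximal effect; 0% = full enzyme reaction and -100% = no-enzyme basal signal; the screen sought inhibitors and activators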
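Recombinant human alpha-glucosidase (4 nM final) hydrolysed bovine liver glycogen (30 ug) for 40 min at 37 C in pH 5.0 citrate/phosphate with 0.01% Tween-20. Released glucose detected by glucose oxidase/Amplex Red, Ex 573/Em 610 nm. Compounds up to 77 uM; AC50 from Hill fits.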
aGal spleen mod: inhibitors or activators of human alpha-galactosidase in spleen homogenate; P06280; human spleen homogenate, 4MU-alpha-Gal fluorescence, 40 min; Potency, µM (doses to about 80 µM), for the others: top-dose activity change, negative = inhibition, most hits filed as inhibitors; 0.008% of 240,000 active; AID 2107;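 further: potency means the concentration at half of the fitted maximal effect; 0% = enzyme with vehicle and -100% = no enzyme basal signal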
Target sequence (P06280 32-429 limits assumed): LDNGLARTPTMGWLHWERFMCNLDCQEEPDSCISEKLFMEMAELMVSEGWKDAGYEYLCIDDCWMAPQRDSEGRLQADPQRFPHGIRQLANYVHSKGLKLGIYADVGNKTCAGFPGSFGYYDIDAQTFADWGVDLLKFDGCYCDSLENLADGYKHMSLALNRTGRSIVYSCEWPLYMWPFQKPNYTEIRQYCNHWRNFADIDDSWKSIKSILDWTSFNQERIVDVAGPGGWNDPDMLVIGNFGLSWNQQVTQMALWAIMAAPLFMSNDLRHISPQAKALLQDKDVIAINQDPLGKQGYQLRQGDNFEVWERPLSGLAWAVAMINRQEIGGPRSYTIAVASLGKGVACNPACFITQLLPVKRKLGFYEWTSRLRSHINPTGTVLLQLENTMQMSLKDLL
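Spleen homogenate 1 ug + cpd (titration) + 4-MU-alpha-D-galactopyranoside 1 mM; 37C 40 min; 50 mM citrate/phosphate pH 5.0, 0.01% Tween-20; stop pH 10; fluorescence 365/440; AC50 via Hill.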
GAA spleen mod: lysosomal alpha-glucosidase (human) modulation. P10253. 0.006% of 240,000 active. human spleen homogenate, 4-MU-alpha-glucoside fluorescence. Potency, µM (titrated, usually from 79.9 µM), for the others: at the top dose activity change, negative = inhibition, hits mostly inhibitors;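 further: potency means the concentration at half of the fitted maximal effect; 0% = enzyme with vehicle and -100% = no enzyme basal signal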
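Compounds were titrated against alpha-glucosidase in spleen homogenate at pH 5.0, with 1 mM 4-methylumbelliferyl substrate for 40 min at 37 C. Reactions were quenched with pH 10 NaOH/glycine and fluorescence measured.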
GAA inhib: inhibitors of human lysosomal alpha-glucosidase; 0.005% of 200,000 active; AID 1466; Potency, µM (doses to about 76.9 µM), for the others: at the top dose activity change, negative = inhibition, actives largely listed as inhibitors; purified human GAA, 4-MU-alpha-glucoside fluorescence; P10253;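 further: potency means the concentration at half of the fitted maximal effect; plate controls were uninhibited enzyme wells for no effect and no-enzyme background for full effect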
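AC50 values come from Hill fits of compound titrations (up to 77 uM) against 4 nM human enzyme. Substrate 4-methylumbelliferyl-alpha-D-pyranoside at 400 uM, pH 5.0 citrate buffer, 20 min room temperature; fluorescence Ex 365/Em 440 after alkaline stop.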
Numbers without * were called inactive; ? = inconclusive; . = not tested or not shown; ! = a repeat was not active; [ ] = dose if it differs, or a comment. The call rests on the fitted dose curve; in most records, active means well fitted curve in the direction sought with a large enough effect; inconclusive means small, poorly fitted or top-dose-only effect, or another doubt; inactive means no such curve, though single readings can be large; an effect the other way counts as inactive or inconclusive.

SMILES | N370S GC mod | GLA inh pH 4.5 | GAA glycogen mod | aGal spleen mod | GAA spleen mod | GAA inhib
C[C@@H]1O[C@@H](Oc2c(-c3cc(O)c(O)c(O)c3)oc3cc(O)cc(O)c3c2=O)[C@H](O)[C@H](O)[C@H]1O | -6% | -9 | 3.2µM* | 22% | -2% | -3%[15.4 µM]
Oc1ccc(/C=N/Nc2ccc(C(F)(F)F)cn2)cc1 | -1% | -12 | 22µM* | 13% | -5% | -10%
CCCCc1nc2c(c3c1C[C@H](C)OC3)CN(C(=O)N[C@@H](C)c1ccccc1)CC2 | 3%[12.8 µM] | 10 | . | -11%[17.5 µM] | -1%[17.4 µM] | .
O=C(Nc1ccc2nn(-c3ccccc3)nc2c1)c1ccc(-c2cccc(Cl)c2)o1 | . | . | -3%[76.3 µM] | . | . | .
CCOC(=O)Cc1ccc(NC(=O)N2CCSc3ccccc32)cc1 | . | . | 5%[76.3 µM] | . | . | .
Nc1cnc(Nc2ccc(Br)cc2)nc1N | ? | -11 | 7µM* | -5% | -3% | -2%
COC(=O)Nc1ccc(S(=O)(=O)Nc2ccc(O)cc2)cc1 | -3% | 6 | 32µM* | -1% | -1% | -1%
O=C(O)c1ccc(-c2nc(-c3ccc(Cl)c(Cl)c3)cs2)cc1 | 13% | -1 | 6% | -4% | 7% | 2%
Cn1ncc(N)c1C(=O)Nc1cccc(C(F)(F)F)c1 | 7% | 7 | -7% | -2% | -1% | -4%
O=C1CC(N2CCN(c3ccccc3O)CC2)C(=O)N1Cc1ccccc1 (configuration not stated) | 9% | 0 | 3.1µM* | -4% | -4% | -2%
O=C(O)c1cc(=O)c2cc(Cl)ccc2[nH]1 | -7% | . | . | 10% | -3% | .
CCN1CCS/C1=C/C=C/C1=[N+](CC)CCS1 | 7.9µM* | ? | -9% | -20% | ? | ?
Nc1ccc(Nc2ccccc2)c(S(=O)(=O)O)c1 | 5% | 5 | 14µM* | -16% | -15% | -3%
CCc1ccc(C2CC(=O)Nc3c2c(=O)n(C)c2ncnn32)cc1 (configuration not stated) | . | . | -7%[76.3 µM] | . | . | .
COCCn1c(=O)c(-c2cccc(C#N)c2)nc2cnc(Oc3ccc(OC)cc3)nc21 | 1% | . | . | -12% | 4% | .
COc1cc(-c2nc3ncccn3c2Nc2ccc(C)cc2C)ccc1O | . | . | 10µM* | . | . | .
c1ccc(CNc2nc(-c3cccs3)nc3ccccc23)cc1 | 0.5µM* | -6 | 7% | -5% | -3% | -3%
CCOC(=O)c1cnc2cc(C(F)(F)F)ccc2c1N1CCN(c2ccc(F)cc2)CC1 | . | . | -22%[76.3 µM] | . | . | .
COc1ccc(-c2nc3cnccn3c2Nc2ccc(C)cc2)cc1 | ? | -8 | 7.1µM* | 5% | -22% | 2%
CC1CCN(c2nc3c(S(=O)(=O)c4ccc(Cl)cc4)nnn3c3ccsc23)CC1 | . | . | -10%[76.3 µM] | . | . | .
COC(=O)CNC(=O)C1CCN(S(=O)(=O)c2cccc3nsnc23)CC1 | -27% | . | 11µM*! | . | . | .
Cc1ccc(C2C3=C(CC(C)(C)CC3=O)N=C3c4ccccc4C(=O)C32)cc1 (configuration not stated) | 16µM* | -14 | -22% | 1% | -16% | -2%
O=C(Cc1ccccc1)NNc1ccc2ccccc2c1 | 4% | -4 | 25µM* | -1% | 0% | -3%
CCCOc1ccc(C(=O)Nc2ccc3oc(-c4ccc5ccccc5c4)nc3c2)cc1 | . | . | -1%[76.3 µM] | . | . | .
CCc1cc2c(Nc3ccc(O)cc3)nc(C)nc2s1 | 20µM* | . | . | . | . | .
CCOc1cc(/C=C2\SC(=O)N=C2N)ccc1O | -7% | -4 | -23% | 6% | -2% | -5%
COc1ccc(C2C(CC(=O)O)=C(O)C(=O)N2c2ccccc2)cc1 (configuration not stated) | -13% | -18 | 14µM* | 18% | -1% | 8%
Cc1cc(-c2ccccc2)nc2[nH]n(-c3ccccc3)c(=O)c12 | -4% | 4 | 35µM* | 0% | -2% | 0%
